High-throughput results as filed in PubChem BioAssay.
This is a sample that favours compounds with a hit; in the whole collection about 3.6% have one here.
Hsp90 Hop PPI – changes Hsp90-Hop TPR2A binding signal, up or down | AlphaScreen TPR2A-His6 binding biotin-Hsp90 C-terminal peptide | Potency, µM (series often up to 57 µM) | 71,000 compounds, 0.44% hits | AID 595; active = well fitted curve in either direction with a large enough effect; inconclusive = small, poorly fitted or top-dose-only effect, or another doubt
IkB sig inh – inhibitors of IkB signaling in ABC-DLBCL cells; ABC-DLBCL IkBa-CBG/CBR dual luciferase ratio, 4 h; response scale: scaled: untreated 0%, proteasome inhibitor 100%; AID 445; Potency, µM (doses to about 57.1 µM); 110,000 compounds, 0.04% hits; active = well fitted curve in the direction sought with a large enough effect in the signal ratio, not every such curve was filed as active; inconclusive = small, poorly fitted or top-dose-only effect, or a change in a side signal; the % refers to the signal ratio;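 also: the direction sought is a rising ratio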
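In this assay, an IκBα–CBG68 fusion accumulates when IKK-driven degradation is blocked; native CBR normalizes for cell number. OCI-Ly3 cells were treated 4 h with compound and doxycycline, then green and red light read after Chroma-Glo addition.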
15-hLO inh – blocks human 15-lipoxygenase activity | purified 15hLO-1, xylenol orange hydroperoxide absorbance | Potency, µM (highest dose often 57.1 µM), usual class: inhibitors | 74,000 compounds, 1.4% hits; also: nearly all actives have a fitted effect of over 55% in size
Target sequence (P16050 whole entry, looked up): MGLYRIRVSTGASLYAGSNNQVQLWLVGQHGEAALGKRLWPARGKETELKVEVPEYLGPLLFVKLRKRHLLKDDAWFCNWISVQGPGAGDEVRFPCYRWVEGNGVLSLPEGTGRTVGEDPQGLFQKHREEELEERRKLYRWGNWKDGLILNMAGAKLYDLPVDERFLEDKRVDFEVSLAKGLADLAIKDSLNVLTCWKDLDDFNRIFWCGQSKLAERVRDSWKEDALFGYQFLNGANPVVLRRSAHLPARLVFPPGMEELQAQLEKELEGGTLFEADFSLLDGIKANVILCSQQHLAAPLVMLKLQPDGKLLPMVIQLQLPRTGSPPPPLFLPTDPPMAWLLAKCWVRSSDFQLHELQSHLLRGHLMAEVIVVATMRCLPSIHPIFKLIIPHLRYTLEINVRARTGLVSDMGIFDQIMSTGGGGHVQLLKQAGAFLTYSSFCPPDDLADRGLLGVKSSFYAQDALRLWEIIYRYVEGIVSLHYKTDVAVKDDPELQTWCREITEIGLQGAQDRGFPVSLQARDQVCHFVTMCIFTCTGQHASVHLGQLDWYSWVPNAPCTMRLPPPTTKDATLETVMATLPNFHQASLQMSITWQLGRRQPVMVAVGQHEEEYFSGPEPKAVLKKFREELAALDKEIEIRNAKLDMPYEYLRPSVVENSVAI
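Quantitative HTS in 25 mM Hepes pH 7.5 containing 0.01% Triton X-100: human 15hLO-1 at 40 nM, arachidonic acid at 50 uM, 6 min turnover. Product quantified via ferrous oxidation/xylenol orange, 573:405 nm absorbance ratio.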
CRE Fsk mod – alters forskolin-stimulated CRE reporter signaling in CHO cells; CHO CRE-bla reporter (cAMP response element driving beta-lactamase), forskolin EC10, beta-lactamase ratio; Potency, µM (top dose mostly 38.2 µM), usual class: activators; 71,000 compounds, 2.5% hits; AID 662; active = well fitted activation curve with a large enough effect in the signal ratio, with a control signal flat, not every such curve was filed as active; inconclusive = small, poorly fitted or top-dose-only effect, or effect the other way, or a change in a side signal; the % refers to the signal ratio
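CRE-bla CHO cells stimulated with EC10 NKH 477 (water-soluble forskolin) and compound titrations, 3 h at 37C; beta-lactamase read with CCF4 after 2 h at room temperature. Activity from 460/530 nm emission ratio, AC50 values for positive or negative modulation.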
Tau filament bind – tau filament binding | P10636 | recombinant tau filaments, thioflavin S fluorescence, 15 h; filaments grown with octadecylsulfate alongside compound | Potency, µM (series often up to 57.1 µM) | 71,000 compounds, 2% hits | AID 596;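 also: actives lower thioflavin S fluorescence by blocking filaments or displacing dye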
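Read-out: ThS fluorescence, 450 nm excitation/510 nm emission; lower signal marks blocked filament formation or displaced dye. Tau at 1 uM with 30 uM ODS, 10 uM ThS, 5 mM DTT, 100 mM NaCl, 10 mM HEPES pH 7.4; 15 h, 37 C.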
CHO tox 24h – reduces CRE-bla CHO cell viability after 24 hours; AID 905; CRE-bla CHO viability, ATP luminescence, 24 h; activity, negative = viability loss, % at 46.1 µM; 120 tested, under 10 active; shares compounds with CRE Fsk mod
CHO via 40h – cytotoxicity in CRE-bla CHO cells at 40 h. Potency, µM, most hits filed as inhibitors. 120 tested, under 10 active. shares compounds with CRE Fsk mod. CRE-bla CHO viability, ATP luminescence, 40 h. AID 906
CRE-luc potent – confirmation of CRE signaling potentiators in HEK293 CREB reporter cells. shares compounds with CRE Fsk mod. HEK293 CRE-luc2P, NKH477 EC10 potentiation, luminescence, 4 h. Potency, µM (doses to about 38.3 µM), most hits filed as activators. 120 compounds, 80% hits
Of the large screens only hits and unclear results are named; the others gave an inactive call (follow-up assays come after a bar, where shown); ! = not active in a repeat. Unless noted, calls follow the shape of the dose curve; as a rule, active = well fitted curve in the direction sought with a large enough effect; inconclusive = small, poorly fitted or top-dose-only effect, or another doubt; inactive = no such curve, though single readings can be large; an effect the other way counts as inactive or inconclusive.

N#CCc1nc2c3c4c(sc3ncn2n1)CCCC4	none (no result: Hsp90 Hop PPI, IkB sig inh, 15-hLO inh, CRE Fsk mod, Tau filament bind) | CHO tox 24h inactive | CHO via 40h inactive | CRE-luc potent 5µM
Cc1ccc(CNC(=O)c2nc(SCc3cccc(C)c3)ncc2Cl)cc1	none (no result: Hsp90 Hop PPI, 15-hLO inh, CRE Fsk mod, Tau filament bind)
C/C=C/Cn1c(Br)nc2c1c(=O)[nH]c(=O)n2C	CRE Fsk mod inconclusive
CC1=C(C(=O)Nc2ccc(F)cc2)C(c2ccc(N(C)C)cc2)NC(=O)N1 (stereo unspecified)	none (no result: Hsp90 Hop PPI, 15-hLO inh, CRE Fsk mod, Tau filament bind)
COc1ccc(NC(=O)Cn2cc(C(=O)c3ccccc3OC)c(=O)c3ccc(C)nc32)cc1OC	none (no result: Hsp90 Hop PPI, 15-hLO inh, CRE Fsk mod, Tau filament bind)
COc1cc(OC)c(OC)cc1CNCCCSc1nnnn1C	none (no result: Hsp90 Hop PPI, 15-hLO inh, CRE Fsk mod, Tau filament bind)
CCCN(C#N)c1nc(NCC)nc(NC(C)C)n1	IkB sig inh inconclusive, CRE Fsk mod 10µM | CHO tox 24h inactive | CHO via 40h inactive | CRE-luc potent 1.41µM
CCCCNc1c(C(=O)OCC)c(C)nc2c1cnn2CC	IkB sig inh inconclusive, CRE Fsk mod 3.2µM! | CHO tox 24h inactive | CHO via 40h inconclusive | CRE-luc potent 0.79µM
COc1cc(-c2nnc3sc(-c4ccccn4)nn23)cc(OC)c1OC	Hsp90 Hop PPI inconclusive, CRE Fsk mod 0.0251µM | CHO tox 24h inactive | CHO via 40h inactive | CRE-luc potent inconclusive
Cn1nc(-c2ccc(N3CCCCC3)c(NC(=O)c3ccco3)c2)c2ccccc2c1=O	CRE Fsk mod 1.58µM | CHO tox 24h inactive | CHO via 40h inconclusive | CRE-luc potent 0.631µM
COc1cccc(-c2nn3c(-c4cccc(C)c4)nnc3s2)c1	CRE Fsk mod inconclusive
CCc1cccc(Nc2cc(C)nc3ncnn23)c1	none
NC(C(=O)O)C(O)C(=O)O (stereo unspecified)	none (no result: Hsp90 Hop PPI, IkB sig inh, CRE Fsk mod, Tau filament bind)
Cn1c(SCC(=O)N2CCOCC2)nc2sc3c(c2c1=O)CCCC3	none | CHO tox 24h inactive | CHO via 40h inactive | CRE-luc potent 3.55µM
COc1ccc(C(=O)Nc2cc(OC)ccc2OC)cc1	IkB sig inh inconclusive
Cn1c(C(=O)NC2CC2)cc2c(=O)n(C)c3ccccc3c21	CRE Fsk mod 5.01µM | CHO tox 24h inactive | CHO via 40h inactive | CRE-luc potent 10µM
CCCSc1nc2c(cnn2-c2ccc(F)cc2)c(=O)[nH]1	CRE Fsk mod 2µM | CHO tox 24h inactive | CHO via 40h inactive | CRE-luc potent 6.3µM
O=S(=O)(Nc1cccc(-c2nc3cccnc3s2)c1)c1ccc2c(c1)OCCO2	IkB sig inh inconclusive, CRE Fsk mod 3.16µM | CHO tox 24h inactive | CHO via 40h inactive | CRE-luc potent 11.2µM
C=CCn1c(=O)/c(=C/c2cc(OC)c(OC)c(OC)c2)s/c1=C(/C#N)c1nc2ccccc2n1C	CRE Fsk mod 1µM, Tau filament bind inconclusive | CHO tox 24h inactive | CHO via 40h inactive | CRE-luc potent 1µM
CSc1nc2ccc(Nc3nc(N4CCOCC4)nc(N4CCOCC4)n3)cc2s1	IkB sig inh inconclusive, 15-hLO inh inconclusive, CRE Fsk mod 3.16µM | CHO tox 24h inactive | CHO via 40h inconclusive | CRE-luc potent 0.631µM
COc1cccc2c(C)nc(Nc3nc(CSc4nnc(C)s4)cc(=O)[nH]3)nc12	Hsp90 Hop PPI inconclusive, CRE Fsk mod inconclusive | CHO tox 24h inconclusive | CHO via 40h inactive | CRE-luc potent 6.31µM
O=C(/C=C/c1ccc(O)c(O)c1)O[C@@H](C(=O)O)[C@@H](OC(=O)/C=C/c1ccc(O)c(O)c1)C(=O)O	15-hLO inh inconclusive
CCOc1ccc(-c2nnc3ccc(SCc4ccc(C(=O)OC)o4)nn23)cc1	CRE Fsk mod 2µM | CHO tox 24h inactive | CHO via 40h inconclusive | CRE-luc potent 2.2µM
CCOc1ccc(-c2nnc(SCC(=O)NC3CCCC3)nc2-c2ccc(OCC)c(OC)c2)cc1OC	none (no result: Hsp90 Hop PPI, 15-hLO inh, CRE Fsk mod, Tau filament bind)
COc1cc(-c2nnc3sc(-c4ccco4)nn23)cc(OC)c1OC	CRE Fsk mod 1µM | CHO tox 24h inactive | CHO via 40h inactive | CRE-luc potent 3.16µM
Cc1ccc(C(C)C)c(OCCCn2c(=O)oc3ccccc32)c1	none (no result: Hsp90 Hop PPI, 15-hLO inh, CRE Fsk mod, Tau filament bind)
C=CCN1C(=O)c2oc3ccccc3c(=O)c2C1c1ccc(O)c(OC)c1 (stereo unspecified)	none (no result: Hsp90 Hop PPI, IkB sig inh, 15-hLO inh, CRE Fsk mod, Tau filament bind) | CHO tox 24h inactive | CHO via 40h inactive | CRE-luc potent 12.6µM
Cc1nc(NCc2ccc3c(c2)OCO3)c2oc3ccccc3c2n1	IkB sig inh inconclusive, CRE Fsk mod 2.5µM | CHO tox 24h inactive | CHO via 40h inactive | CRE-luc potent 13µM
CCOc1ccc(C(=O)NCc2nc3cccnc3n2Cc2cccc(OC)c2)cc1	none (no result: Hsp90 Hop PPI, 15-hLO inh, CRE Fsk mod, Tau filament bind)
CCCc1nc2oc3c(NCc4ccccn4)ncnc3c2c2c1COC(C)(C)C2	CRE Fsk mod 0.79µM | CHO tox 24h inactive | CHO via 40h inactive | CRE-luc potent 0.4µM
C=CCn1c(=O)/c(=C/c2ccc(O)cc2)s/c1=C(/C#N)c1nnc2n1CCCCC2	none
